Bioassay records from PubChem BioAssay.
aSyn 5UTR inh: MLPCN primary screen, SNCA 5' untranslated region | alpha-synuclein 5'UTR reporter, inhibitor activity | inhibition, % (tested at 7.5 µM) | hit rate 0.82% among 300,000; in the data active = inhibition above about 60%;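 note: H4 neuroglioblastoma cells stably carrying SNCA 5'UTR luciferase fusion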
Wee1 stabilizer: human Wee1 degradation inhibition, primary screen; P30291; HeLa Luc-Wee1K328M stability, luciferase luminescence; 100% = proteasome inhibitor MG132 effect; reporter increase, % at 5 µM; hit rate 1.2% among 220,000;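 active = activation above the mean of all tested compounds plus 3 SD, set per screening run, cut at about 8.8% in these data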;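 note: cells exposed to compound for 20 h before luminescence read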
Target sequence (P30291 whole entry K328M): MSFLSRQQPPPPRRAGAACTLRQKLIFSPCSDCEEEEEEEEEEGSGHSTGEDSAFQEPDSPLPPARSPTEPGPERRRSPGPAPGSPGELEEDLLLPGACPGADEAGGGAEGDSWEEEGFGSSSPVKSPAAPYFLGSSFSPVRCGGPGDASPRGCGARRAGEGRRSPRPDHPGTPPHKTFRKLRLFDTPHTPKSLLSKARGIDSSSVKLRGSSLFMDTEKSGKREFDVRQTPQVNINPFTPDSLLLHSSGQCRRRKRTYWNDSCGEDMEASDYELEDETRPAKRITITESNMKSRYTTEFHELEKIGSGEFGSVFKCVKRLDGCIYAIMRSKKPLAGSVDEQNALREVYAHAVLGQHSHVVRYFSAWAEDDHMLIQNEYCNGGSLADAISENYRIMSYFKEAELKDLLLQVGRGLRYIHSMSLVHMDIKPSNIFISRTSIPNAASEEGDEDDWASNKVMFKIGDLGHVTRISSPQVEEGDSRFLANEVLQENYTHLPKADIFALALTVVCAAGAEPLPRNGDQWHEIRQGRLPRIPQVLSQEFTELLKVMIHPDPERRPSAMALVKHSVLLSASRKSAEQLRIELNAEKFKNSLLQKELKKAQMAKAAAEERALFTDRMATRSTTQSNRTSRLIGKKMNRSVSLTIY
KLF5 inhibitor: kruppel-like factor 5 inhibition. inhibition, % at 5 µM. hit rate 0.23% among 290,000. DLD-1 KLF5 promoter-luciferase reporter, luminescence;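 active = inhibition above a per-plate limit of that plate's mean compound inhibition plus 3 SD, cut at about 60% in these data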;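 note: higher means less KLF5 promoter-driven luciferase light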
Platelet DG rel: modulates dense granule release in human platelets; human platelet-rich plasma, SFLLRN dense granule ATP release, luminescence; inhibition, %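 (compounds screened at 7.5 µM in platelet-rich plasma)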; hit rate 0.22% among 300,000; AID 1663;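 active = mean replicate score, as percent of positive control, at or above 50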
HIF activator: HIF pathway transcriptional activation; U2OS HRE-luciferase reporter, luminescence; normalized: DMSO 0%, desferrioxamine 100%; activation, % at 7.5 µM (by protocol); hit rate 0.32% among 300,000;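 active = mean activation of at least 10% of the iron chelator positive control signal, with at least half of replicates also reaching 10%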
Numbers stand for hits; ! = repeats disagree. The list is not random: actives were taken first. Their share in the collection is about 2.1%.

Results for Cc1ccc(NC(=O)N2CCC(NC(=O)c3cccc(C)c3)CC2)cc1 ?
aSyn 5UTR inh: inactive; KLF5 inhibitor: inactive; Platelet DG rel: inactive; HIF activator: 150.5

How did Oc1ccc(-c2nc3ccc4ccccc4c3c3c2CCC3)cc1O do in these assays?
aSyn 5UTR inh: inactive; Wee1 stabilizer: 9.5; KLF5 inhibitor: inactive; Platelet DG rel: inactive; HIF activator: inactive

Results for Cc1cc(C)cc(Oc2nc3ccccn3c(=O)c2/C=C(\C#N)C(=O)NC2CCS(=O)(=O)C2)c1 (centres undefined) ?
aSyn 5UTR inh: inactive; Wee1 stabilizer: inactive; KLF5 inhibitor: inactive; Platelet DG rel: inactive; HIF activator: inactive

How did COc1ccccc1NCC(=O)N/N=C/c1c(O)ccc2ccccc12 do in these assays?
aSyn 5UTR inh: inactive; KLF5 inhibitor: inactive; Platelet DG rel: inactive; HIF activator: inactive

Results for Cc1nn(C(=O)c2cccnc2)c(C)c1Sc1ccccc1 ?
aSyn 5UTR inh: inactive; Wee1 stabilizer: inactive; KLF5 inhibitor: inactive; Platelet DG rel: inactive; HIF activator: 102.8

What do the screens show for `Nn1cnc2scc(-c3ccc(Cl)cc3)c2c1=O`?
aSyn 5UTR inh: inactive; KLF5 inhibitor: inactive; Platelet DG rel: inactive; HIF activator: inactive

What do the screens show for `Cc1cccc(N2CCN(C(=O)c3cc4cc(F)ccc4[nH]3)CC2)c1C`?
aSyn 5UTR inh: inactive; KLF5 inhibitor: inactive; Platelet DG rel: inactive; HIF activator: inactive

Results for CC(=O)Nc1ccc(NC(=O)C(C)OC(=O)c2ccc3c(c2)OCCO3)cc1 (centres undefined) ?
aSyn 5UTR inh: inactive; Wee1 stabilizer: inactive; KLF5 inhibitor: inactive; Platelet DG rel: inactive; HIF activator: inactive

What do the screens show for `O=C(NNC(=O)c1ccccc1OCc1ccccc1)c1ccccc1F`?
aSyn 5UTR inh: inactive; KLF5 inhibitor: inactive; Platelet DG rel: inactive; HIF activator: inactive

What do the screens show for `Cc1ccccc1NC(=O)c1ccccc1O`?
aSyn 5UTR inh: inactive; Wee1 stabilizer: inactive; KLF5 inhibitor: inactive; Platelet DG rel: inactive; HIF activator: 408

Results for Cc1ccsc1C(=O)Nc1cccc(-n2cnnn2)c1 ?
aSyn 5UTR inh: inactive; KLF5 inhibitor: inactive; Platelet DG rel: inactive; HIF activator: inactive

How did COc1ccc2nc(NC(=O)c3ccccc3C(=O)O)sc2c1 do in these assays?
aSyn 5UTR inh: inactive; KLF5 inhibitor: inactive; Platelet DG rel: inactive; HIF activator: inactive

What do the screens show for `COc1cc(OC)cc(C(=O)Nc2ccc(NC(=O)c3ccco3)c(Cl)c2)c1`?
aSyn 5UTR inh: inactive; Wee1 stabilizer: 9.7; KLF5 inhibitor: inactive; Platelet DG rel: inactive; HIF activator: inactive

What do the screens show for `Cc1ccc(C(C)C)c(OCC(=O)NS(=O)(=O)c2ccc(Cl)cc2)c1`?
aSyn 5UTR inh: inactive; KLF5 inhibitor: inactive; Platelet DG rel: inactive; HIF activator: inactive

How did Clc1ccccc1-c1nnc(-c2cccs2)o1 do in these assays?
aSyn 5UTR inh: inactive; Wee1 stabilizer: 10.2; KLF5 inhibitor: inactive; Platelet DG rel: inactive; HIF activator: inactive

How did CCC(C)NC(=O)c1ccc([N+](=O)[O-])c(Cl)c1 (centres undefined) do in these assays?
aSyn 5UTR inh: inactive; Wee1 stabilizer: inactive; KLF5 inhibitor: inactive; Platelet DG rel: inactive; HIF activator: inactive

How did Oc1ccc(CN2CCC(Cc3ccccc3)CC2)c2cccnc12 do in these assays?
aSyn 5UTR inh: 105; Wee1 stabilizer: inactive; KLF5 inhibitor: inactive; Platelet DG rel: inactive; HIF activator: 18

Results for CCC1CCc2c(n(C)c3ccccc3c2=O)O1 (centres undefined) ?
aSyn 5UTR inh: inactive; Wee1 stabilizer: inactive; KLF5 inhibitor: inactive; Platelet DG rel: inactive; HIF activator: inactive

How did CC(=O)c1cccc(N(C(=O)CNC(=O)c2ccco2)C(C(=O)NC2CCCC2)c2ccncc2)c1 (centres undefined) do in these assays?
aSyn 5UTR inh: inactive; KLF5 inhibitor: inactive; Platelet DG rel: inactive; HIF activator: inactive

How did O=S(=O)(c1ccc(NC(=S)NCc2cccnc2)cc1)N1CCCCC1 do in these assays?
aSyn 5UTR inh: 86; Wee1 stabilizer: inactive; KLF5 inhibitor: inactive; Platelet DG rel: inactive; HIF activator: inactive

What do the screens show for `O=C(O)COc1ccccc1C(Nc1cccnc1)c1cc(Cl)c2cccnc2c1O` (centres undefined)?
aSyn 5UTR inh: inactive; Wee1 stabilizer: inactive; KLF5 inhibitor: inactive; Platelet DG rel: inactive; HIF activator: inactive

How did Cc1ccc(C(=O)N/N=C\c2ccccc2[N+](=O)[O-])cn1 do in these assays?
aSyn 5UTR inh: inactive; Wee1 stabilizer: 10.6; KLF5 inhibitor: inactive; Platelet DG rel: inactive; HIF activator: inactive
